Assay results taken from PubChem BioAssay (NCI).
This is part of a sample that, as a whole, favours compounds with a hit. Of some 79,000 tested, about 15% had one in any assay. Calls of active or inactive are those of the source. Rule as the data show it: active = growth inhibition above about 70%; inactive = the rest. Where a SMILES comes first, the peptide text is derived from it. The star is where a group is joined. Cbz = O=C(OCc1ccccc1)*; Boc = CC(C)(C)OC(=O)*; Bn = c1ccc(C*)cc1

Tests used:
[1] = NCI Yeast Anticancer Drug Screen. Data for the rad50 strain (AID 155);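 also: 0% = growth of vehicle-only cultures of the same strain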; conditions: S. cerevisiae rad50 strain growth inhibition; at 50.0 µM; stronger effect = higher value
Summary of the method: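 Vehicle-treated cultures provide the reference for the growth inhibition reported for compound-exposed, repair-deficient yeast.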

[2] = NCI Yeast Anticancer Drug Screen. Data for the mec2-1 strain (AID 157); conditions: S. cerevisiae mec2-1 strain, at 50.0 µM, stronger effect = higher value
Summary of the method: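 Each compound was tested on mec2-1 yeast, a strain altered in DNA damage repair or cell cycle control. Growth inhibition is reported relative to vehicle.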

[3] = NCI Yeast Anticancer Drug Screen. Data for the sgs1 mgt1 strain (AID 161);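 also: 0% = growth of cultures given vehicle only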; conditions: S. cerevisiae sgs1 mgt1 strain, at 50.0 µM, stronger effect = higher value
Summary of the method: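 Genetically altered yeast, compound exposure, growth inhibition relative to vehicle.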

[4] = NCI Yeast Anticancer Drug Screen. Data for the cln2 rad14 strain (AID 165);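 also: 0% = growth equal to vehicle treated cultures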; conditions: S. cerevisiae cln2 rad14 strain, at 50.0 µM, stronger effect = higher value
Summary of the method: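 Test compounds were added to cln2 rad14 yeast cultures; inhibition of growth was then determined by comparison with vehicle treatment.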

[5] = NCI Yeast Anticancer Drug Screen. Data for the bub3 strain (AID 167); conditions: S. cerevisiae bub3 mutant strain, at 50.0 µM, stronger effect = higher value
Summary of the method: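 Mutant yeast screening strain plus compound; vehicle-treated cultures serve as the 0% inhibition reference.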

[6] = NCI Yeast Anticancer Drug Screen. Data for the mlh1 rad18 strain (AID 175); conditions: S. cerevisiae mlh1 rad18 strain growth inhibition; at 50.0 µM; stronger effect = higher value
Summary of the method: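 Inhibition values reflect reduced growth of mutant yeast versus vehicle-treated controls following compound exposure; the mutations affect DNA damage repair.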

Measured: growth inhibition

CCC1CC2CCC(c3cc4c(cc3OC)N(C)C3C(O)(C(=O)OC)C(OC(C)=O)C5(CC)C=CCN6CCC43C65)c3[nH]c4ccccc4c3CCN(C1)C2 (stereo not given)
inactive: [1] 2.65% | [2] 6.65% | [3] 12.4% | [4] -1% | [5] -3.35% | [6] 18.9%

Cc1nccc2cccc(CNC(C)C)c12
inactive: [1] 3.7% | [2] 2.7% | [3] 4.1% | [4] 7% | [5] -11.2% | [6] -4.25%

COc1ccc(Cl)cc1[N+](=O)[O-]
inactive: [1] 27.6% | [2] 3.15% | [3] -3.85% | [4] 9.5% | [5] 13.6% | [6] 18.2%

c1ccc(CN2COc3ccc4c5c(ccc4c3C2)OCN(Cc2ccccc2)C5)cc1
inactive: [1] -13.1% | [2] -5.45% | [3] -6.7% | [4] -21.6% | [5] 2.05% | [6] -17.7%

CCOC(=O)/C(C#N)=C/c1ccc(Cl)cc1
inactive: [1] -5.3% | [2] -11.7% | [3] -13.1% | [4] 0.85% | [5] -34.4% | [6] -0.65%

CNC(=O)CNC(=O)C(NC(=O)CNC(=O)C1CCCN1C(=O)C(C)NC(=O)C(NC(=O)OC(C)(C)C)C(C)C)C(C)C (stereo not given) (Boc-VAPGVG-NHMe; configuration not given here)
inactive: [1] -12.9% | [2] -23.6% | [3] -11.8% | [4] -11% | [5] -16.2% | [6] -18.2%

COc1ccc(/C=C(\C)C=C(C#N)C#N)cc1
inactive: [1] 45.5% | [2] 39.8% | [3] 52% | [4] 38% | [5] 45.1% | [6] 59.7%

CS(C)(=O)=Nc1ccc(F)cc1
inactive: [1] 8.9% | [2] -7.6% | [3] -2.3% | [4] -21.7% | [5] -13.1% | [6] 3.25%

Cn1c(=O)c2ccccc2c2cc([N+](=O)[O-])ccc21
inactive: [1] -11.8% | [2] -5.05% | [3] -18.5% | [4] 1.1% | [5] 12.7% | [6] -4.2%

Nc1cc(Cl)cc2cc(Cl)cnc12
inactive: [1] 54.2% | [2] 54.8% | [3] 25.4% | [4] 29.1% | [5] 47.4% | [6] 39.5%

CN1c2ccccc2Nc2cc(C#N)ccc21
inactive: [1] -0.7% | [2] -8.3% | [3] 14.8% | [4] -30.4% | [5] 19.2% | [6] 5.7%

CCC(=O)N1NC(=O)C(CC)(CC)C1=O
inactive: [1] -1.95% | [2] -26.2% | [3] 11.1% | [4] 10.7% | [5] -2.3% | [6] -35.6%

CC(=O)c1cccc(C(C)=O)c1N=Cc1ccc(Cl)cc1
inactive: [1] -30.3% | [2] -27.9% | [3] -26.4% | [4] -11.8% | [5] -18.1% | [6] -18.9%

Clc1ccc2c(c1)Cc1ccccc1-2
inactive: [1] 38.6% | [2] -6.95% | [3] 34.1% | [4] 7.5% | [5] 51.6% | [6] 22.2%

CN1CCC2c3c([nH]c4ccccc34)C(C)(C)OC2C1 (stereo not given)
inactive: [1] -11.9% | [2] -35.9% | [3] -33.6% | [4] 9.2% | [5] -24.6% | [6] 6.65%

Cc1ccc(S(=O)(=O)c2ccc(C)cc2[N+](=O)[O-])c([N+](=O)[O-])c1
inactive: [1] -58.1% | [2] -52.1% | [3] -25.4% | [4] -6.2% | [5] -19.9% | [6] -44.6%

Cc1cc2c(=O)cc(-c3ccccc3)oc2c(C(N)=O)c1C
inactive: [1] 15.3% | [2] 19.9% | [3] 27.5% | [4] -2.95% | [5] 14.8% | [6] 1.55%

O=C(NC1CC/C=C(/c2ccccc2)CC(Cl)C1)c1ccccc1 (stereo not given)
inactive: [1] 7.85% | [2] 4.9% | [3] -8.9% | [4] -3.5% | [5] 6.6% | [6] -0.25%

C=C(C)C12CC3CC(/C(=N/O)C(C1)/C3=N\O)[C@@]2(C)O (stereo not given in full)
inactive: [1] -31.8% | [2] -34.8% | [3] -46% | [4] -8.2% | [5] -26.9% | [6] -59%

COc1cc2c(cc1OC)C1(CCCl)C3CC4C(=CCOC5CC(=O)N2C1C54)CN3C(=O)Cc1ccccc1 (stereo not given)
inactive: [1] 40.2% | [2] 4.95% | [3] 16.4% | [4] 11.2% | [5] 5.9% | [6] 23.6%

CC(C)C(NC(=O)C(CSCc1ccccc1)NC(=O)OCc1ccccc1)C(=O)O (stereo not given) (Cbz-Cys(Bn)-Val-OH; configuration not given here)
inactive: [1] 24.1% | [2] -2.4% | [3] 13.4% | [4] 28.1% | [5] -2.1% | [6] 21.1%

COc1ccccc1OCC(O)CNc1ccc(Cl)cc1C(=O)c1ccccc1 (stereo not given)
inactive: [1] 3.25% | [2] 21.5% | [3] -8.8% | [4] -12% | [5] -2.7% | [6] -19.4%

CC(=O)OC1CC23CCC(=O)C2(CC3)C1 (stereo not given)
inactive: [1] 19.9% | [2] -5.8% | [3] 1.85% | [4] -30.1% | [5] 8.3% | [6] -11%

COc1ccc2c(c1)s/c(=N/N)n2CCCS(=O)(=O)O
inactive: [1] 5.5% | [2] -1.75% | [3] 20.9% | [4] 23.1% | [5] 5.4% | [6] 12.2%

CC1(C)CCNc2ccccc2S1
inactive: [1] -0.55% | [2] 1.7% | [3] 2.05% | [4] -25.9% | [5] -11.1% | [6] -14.6%

COC1(OC)C(Cl)=C(Cl)C2C1C1(Cl)C(Cl)=C(Cl)C2(Cl)C1(OC)OC (stereo not given)
inactive: [1] 39.9% | [2] 10.1% | [3] 1.7% | [4] 13.6% | [5] 2.2% | [6] 5.3%

COc1cc2c(cc1OC)-c1cc3ccc(OC)c(OC)c3c[n+]1CC2
inactive: [1] -8.55% | [2] -21.8% | [3] 23.6% | [4] -14.1% | [5] -9.45% | [6] -4.35%

Nc1ccccc1S(=O)O
inactive: [1] -4% | [2] 8.55% | [3] 14.9% | [4] 7.7% | [5] -25.9% | [6] 13.1%

CCOc1ccc(N=C2C=C(Nc3ccc(OCC)cc3)C(=Nc3ccc(OCC)cc3)C=C2Nc2ccc(OCC)cc2)cc1
inactive: [1] -17.7% | [2] -14.5% | [3] -24.2% | [4] -18.4% | [5] 2.35% | [6] -24.5%

CN(C)CCO[Si](C)(c1ccccc1)c1ccc(F)cc1 (stereo not given)
inactive: [1] 16.6% | [2] -7.95% | [3] 20.6% | [4] -10.1% | [5] 11.8% | [6] 3.95%

C[C@H]1S[C@@H](c2ccc(Cl)cc2Cl)N(NC(=O)c2ccncc2)C1=O
inactive: [1] 57.9% | [2] 45% | [3] 40% | [4] 46.9% | [5] 52.1% | [6] 39.3%

CC(=S)N/C=C/c1c(C(=O)O)cc([N+](=O)[O-])cc1[N+](=O)[O-]
inactive: [1] -16.9% | [2] -27.7% | [3] 4.55% | [4] -12.8% | [5] -18.9% | [6] 4.7%

COc1ccc(NS(=O)(=O)c2ccc(NCc3c4ccccc4nc4cc(Cl)ccc34)cc2)nn1
inactive: [1] 20.2% | [2] 45% | [3] 9.65% | [4] -30.8% | [5] -8.3% | [6] 37.5%

Cc1nc(Cl)c2cnccn12
inactive: [1] -4.2% | [2] -1.85% | [3] 7.8% | [4] -37.5% | [5] -1.25% | [6] 0.2%

CCOC(=O)c1c(C)c2c(n1C)CC/C(=C/NCCc1ccccc1)C2=O
inactive: [4] 29.8%
active: [1] 93% | [2] 79% | [3] 86.4% | [5] 90.5% | [6] 93.3%

Nc1ccc2ncc(NCc3ccc(F)cc3)nc2c1
inactive: [1] -4% | [2] -25.9% | [3] -25.6% | [4] 18.1% | [5] 3.4% | [6] 5.15%

CN(C)C(=O)C(c1ccccc1)P(=O)(c1ccccc1)c1ccccc1 (stereo not given)
inactive: [1] -7.9% | [2] -12.1% | [3] -0.9% | [4] -26.6% | [5] -21.2% | [6] -5.25%

CCC(=N\NC(N)=S)/C(C)=N/O
inactive: [1] -2.35% | [2] 6.3% | [3] 19.4% | [4] 15.2% | [5] 14.3% | [6] 16.3%

CN1CCCC(C(O)c2ccccc2)S1(=O)=O (stereo not given)
inactive: [1] 17.2% | [2] 23.4% | [3] -1.3% | [4] 9.65% | [5] 29.4% | [6] 14.3%

Nc1nc(N)c(-c2ccc(Cl)cc2)c(CCC(=O)Nc2cccc(C(F)(F)F)c2)n1
inactive: [1] -25.2% | [2] -3.55% | [3] -30% | [4] -0.25% | [5] -17.1% | [6] -21.1%
